Compounds with a hit are over-represented: about 3.8% of the library has one in this group of screens.
aDG glyco up – increases alpha dystroglycan glycosylation; activation, % at 10 µM; hit rate 0.22% among 360,000; Pro5-aDG cells, alpha-DG glycosylation AlphaScreen (IIH6); 0% Pro5, 100% B10-LARGE cell signal;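 active = activation of at least 8% versus controls, or a plate z-score of at least 8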;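 also: Pro5 are CHO cells carrying HIG-tagged alpha-DG that lacks glycosylation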
SUMO Mot1 rescue – blocks SUMOylation pathway, rescuing yeast Mot1-301 growth; S. cerevisiae Mot1-301 growth rescue, ATP luminescence, 38.5C; percent above DMSO median, 100 means doubled; growth rescue, % at 18.8 µM; hit rate 1% among 320,000; AID 2716;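 active = every valid replicate shows activation above 250% relative to neutral control wells; inactive = the rest, any valid replicate at or below 250%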
FAS TE block – inhibitors of human fatty acid synthase thioesterase domain. P49327. recombinant FAS-TE, OMFH fluorogenic substrate, fluorescence endpoint. inhibition, % at 15 µM. hit rate 0.67% among 360,000;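 active = compounds whose normalised, plate-corrected inhibition of enzyme fluorescence in the single-dose primary screen is 50% or more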
MPTP block – blocks calcium-induced mitochondrial swelling. hit rate 1.4% among 360,000. inhibition, % at 10 µM. isolated mouse mitochondria, Ca2+ swelling absorbance, 30 min. AID 602449;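 active = inhibition of 50% or more, scaled per plate between neutral and stimulator controls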
Yeast superoxide – caloric restriction mimetics inhibiting age-related superoxide in yeast; S. cerevisiae aged cells, superoxide DHE fluorescence; stronger effect = lower value; superoxide response (% of plate mean), % at 10 µM; hit rate 0.18% among 330,000; AID 2690;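 active = superoxide response under a set limit, about three screen SD below normal, cut at about 65% in these data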;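 also: yeast aged for seven days with compound at 30 °C before DHE staining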
H9c2 protect – protects H9c2 cardiomyocytes from peroxide injury. protection from H2O2 cell death, % at 20 µM. AID 588492. H2O2 injury protection, ATPLite, 2 h. hit rate 0.63% among 360,000;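 active = compounds giving at least 50% protection of heart cells from peroxide-induced death in the single-dose screen, raw or plate-pattern-corrected value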
Rh123 counter – membrane potential counter-screen of mitochondrial pore inhibitors | shares compounds with MPTP block | isolated mitochondria, Rhodamine 123 fluorescence | inhibition, % at 10 µM | hit rate 78% among 5,000 | AID 624504; in the data active = inhibition above about 22%
MPTP swell DR – dose response confirmation of mitochondrial permeability transition pore inhibitors. shares compounds with MPTP block. isolated mitochondria swelling, absorbance. IC50, µM. hit rate 58% among 780. AID 651561; in the data active = IC50 below about 20 µM
MPTP cs DR – active in counter-screen for permeability transition pore inhibitors | shares compounds with MPTP block | isolated mitochondria counterscreen, fluorescence read-out | IC50, µM | hit rate 49% among 780; in the data active = IC50 below about 80 µM
Of the large screens only hits and unclear results are named; the others gave an inactive call (follow-up assays come after a bar, where shown).

c1ccc2c(c1)CCN(c1ncnc3c1[nH]c1ccccc13)C2	MPTP block 98.8 | Rh123 counter 100.6
O=C(NCc1ccccc1)c1cc(C2CCCCN2S(=O)(=O)c2ccccc2)on1 (stereo not given)	none (no result: SUMO Mot1 rescue, Yeast superoxide)
CCOC(=O)c1ccc(NC(=O)C2CCN(C(=O)c3ccc(OC)c(OC)c3)CC2)cc1	none (no result: SUMO Mot1 rescue)
CSc1ncc(Cl)c(C(=O)C(C#N)c2nc3c(C)cc(C)cc3c(=O)[nH]2)n1 (stereo not given)	MPTP block 91 | Rh123 counter 73
CC1CCN(S(=O)(=O)c2nnc(NC(=O)c3cccc([N+](=O)[O-])c3)s2)CC1	MPTP block 82 | Rh123 counter 42
CC1(Oc2cccc(F)c2)CCN(Cc2ccc3ccccc3c2)C1 (stereo not given)	none (no result: SUMO Mot1 rescue, Yeast superoxide)
CN1CCC(=C2c3ccccc3Sc3ccccc32)CC1	MPTP block 92 (no result: SUMO Mot1 rescue, Yeast superoxide) | Rh123 counter inactive | MPTP swell DR 7.3 | MPTP cs DR inactive
NC(=NCCc1ccccc1)NC(=O)c1cc(Cl)ccc1O	MPTP block 56.1 | Rh123 counter 73.6
Cc1cc(/C=N/n2cnnc2)c(C)n1-c1ccc(OCc2ccc(Cl)cc2Cl)cc1	MPTP block 108.2 | Rh123 counter 100.9
CCC(CC)C(=O)Nc1nnc(S(=O)(=O)Nc2ccccc2C)s1	none
CCn1cc(C(=O)NCC(OC)OC)c(=O)c2cc(S(=O)(=O)N(C)C3CCCCC3)ccc21	none
O=[N+]([O-])c1ccc(O)c(/C=N/NC(=S)Nc2ccc(Cl)cc2Cl)c1	MPTP block 96.4 | Rh123 counter 47.2
CCc1nc2c(OCCn3cccc3)cccn2c1N(C)C(=O)c1ccco1	none (no result: SUMO Mot1 rescue, Yeast superoxide)
Cc1cc(OCCN2CCOCC2)ccc1C(C)C	none
Cc1ccc(OCCn2c(NC(=O)c3ccco3)nc3ccccc32)cc1	none
COCCN(Cc1ccc(C)cc1)C(=O)[C@H]1O[C@@H](n2cnc3c(N)ncnc32)[C@H](O)[C@@H]1O	none (no result: SUMO Mot1 rescue, Yeast superoxide)
